Assay results as given in PubChem BioAssay.
Activity calls are given as the source filed them.

Experiments:
[1] = biological target: Albumin (Bos taurus) (UniProt P02769); assay: bovine serum albumin binders on microarray, profiling panel, artefact control for SMM control protein annotation, biochemical, small-molecule microarray, Alexa647 label, 635/667 nm fluorescence (AID 1118); details: BSA-A647 binding, fluorescence 635 nm, higher = more signal;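 further: score merges 667 nm emission intensity and signal-to-noise per printed compound spot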
Chain of Albumin (Bos taurus) (P02769 whole entry, looked up): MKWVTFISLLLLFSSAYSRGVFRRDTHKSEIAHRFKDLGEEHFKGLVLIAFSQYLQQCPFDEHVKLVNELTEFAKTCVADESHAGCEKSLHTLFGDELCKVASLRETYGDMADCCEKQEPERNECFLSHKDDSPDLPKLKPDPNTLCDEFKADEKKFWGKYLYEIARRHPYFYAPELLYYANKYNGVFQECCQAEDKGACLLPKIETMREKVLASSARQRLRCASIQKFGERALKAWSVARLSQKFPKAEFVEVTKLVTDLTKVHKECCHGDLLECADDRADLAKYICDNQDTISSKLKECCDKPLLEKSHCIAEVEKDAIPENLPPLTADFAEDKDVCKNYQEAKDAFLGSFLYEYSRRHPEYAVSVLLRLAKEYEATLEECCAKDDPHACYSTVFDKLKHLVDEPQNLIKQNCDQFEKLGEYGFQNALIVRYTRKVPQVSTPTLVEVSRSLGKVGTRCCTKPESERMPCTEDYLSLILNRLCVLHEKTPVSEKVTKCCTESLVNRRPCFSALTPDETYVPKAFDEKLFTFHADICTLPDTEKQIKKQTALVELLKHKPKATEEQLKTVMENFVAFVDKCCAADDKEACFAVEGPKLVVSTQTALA

[2] = small-molecule microarray binders of probe aXIP, primary screen, biochemical, NeuroSMM set, 635/667 nm fluorescence (AID 1119); details: higher = more signal, called active from +8 up or from −8 down;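 further: probe is the protein aXip251-270 applied at 1 µg/mL to compound-printed slides; binding of probe to printed compounds measured as 667 nm fluorescence plus signal to noise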
[3] = small-molecule binders of probe aNOTCH3, primary screen, biochemical, small-molecule microarray, 635/667 nm fluorescence (AID 1120); details: higher = more signal;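 further: probe is a biotin-tagged antibody raised against NOTCH3 rather than NOTCH3 protein; score merges spot fluorescence near 667 nm with spot signal to noise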
[4] = small-molecule binders of probe aNOTCH2, primary screen, biochemical, small-molecule microarray, 635/667 nm fluorescence (AID 1121); details: higher = more signal;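 further: score merges feature fluorescence read at 667 nm with its signal to noise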
[5] = biological target: Carbonic anhydrase 2 (Homo sapiens) (UniProt P00918); assay: CAII small-molecule binders, profiling panel, biochemical, small-molecule microarray, Alexa647-labelled CAII (AID 1122); details: CAII-A647 binding fluorescence, higher = more signal
[6] = COS7 lysate on small-molecule microarray, probe aHis, 635 nm (AID 1123); details: COS7 cell lysate, fluorescence, higher = more signal;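 further: z-score combines 667nm fluorescence intensity with signal-to-noise per printed compound spot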
[7] = compound binding in COS7 lysate, probe aLAP1, primary screen, cell lysate, small-molecule microarray (AID 1124); details: probe aLAP1, fluorescence, higher = more signal;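 further: lysate comes from COS7 cells expressing LAP1 and is applied at 0.3 µg/mL; score merges spot fluorescence near 667 nm with signal-to-noise over triplicate slides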
[8] = system: Sam68 (KHDRBS1); assay: Sam68 small-molecule binders, primary screen, biochemical, small-molecule microarray, 635 nm fluorescence (AID 1125); details: small-molecule microarray binding, higher = more signal;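 further: score merges 667 nm channel intensity with signal to noise over triplicate slides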
[9] = system: Chordin-like protein 2 (CHRDL2); assay: CHRDL2 small-molecule binders, primary screen, biochemical, small-molecule microarray, 635 nm fluorescence (AID 1126); details: small-molecule microarray binding, fluorescence 635 nm; higher = more signal;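 further: printed compound slides probed with Chrdl2 protein at 4 µg/mL for 1 h at 4 C; score merges 667 nm emission intensity with signal to noise over three replicate slides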
[10] = biological target: Concanavalin-A (Canavalia ensiformis) (UniProt P02866); assay: ConA small-molecule binders, primary screen, artefact control for SMM control protein annotation, biochemical, small-molecule microarray, Alexa647 label, 635 nm (AID 1127); details: ConA-A647 binding fluorescence, higher = more signal;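 further: z combines 667 nm emission intensity with signal-to-noise across three replicate slides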
Chain of Concanavalin-A (Canavalia ensiformis) (P02866 whole entry, looked up): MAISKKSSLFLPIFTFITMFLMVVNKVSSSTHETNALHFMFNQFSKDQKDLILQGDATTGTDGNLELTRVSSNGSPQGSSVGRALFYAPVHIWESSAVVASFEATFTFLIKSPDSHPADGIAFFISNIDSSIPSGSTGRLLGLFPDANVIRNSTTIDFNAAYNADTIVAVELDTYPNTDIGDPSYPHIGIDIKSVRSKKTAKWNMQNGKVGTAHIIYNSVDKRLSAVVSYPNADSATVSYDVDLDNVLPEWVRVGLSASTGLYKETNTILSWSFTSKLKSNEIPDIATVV

[11] = anti-His antibody binders, primary screen, artefact control for SMM control protein annotation, biochemical, small-molecule microarray, 635 nm fluorescence (AID 1128); details: anti-His Alexa647 antibody binding, higher = more signal;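 further: score merges feature fluorescence with signal-to-noise for each printed compound spot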
[12] = system: Human papillomavirus type 1a E7 protein (residues 1-88); assay: HPV1a E7 small-molecule binders, primary screen, biochemical, small-molecule microarray, residues 1-88, 635 nm (AID 1129); details: small-molecule microarray binding, fluorescence 635 nm; higher = more signal
[13] = biological target: Focal adhesion kinase 1 (Homo sapiens) (UniProt Q05397); assay: small-molecule microarray binders of FAK, primary screen, biochemical, 635/667 nm fluorescence, BSA, DTT (AID 1130); details: PTK2 binding, 635 nm fluorescence, higher = more signal;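 further: composite of spot emission at 667 nm and signal to noise over triplicate slides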
Chain of Focal adhesion kinase 1 (Homo sapiens) (Q05397 whole entry, looked up): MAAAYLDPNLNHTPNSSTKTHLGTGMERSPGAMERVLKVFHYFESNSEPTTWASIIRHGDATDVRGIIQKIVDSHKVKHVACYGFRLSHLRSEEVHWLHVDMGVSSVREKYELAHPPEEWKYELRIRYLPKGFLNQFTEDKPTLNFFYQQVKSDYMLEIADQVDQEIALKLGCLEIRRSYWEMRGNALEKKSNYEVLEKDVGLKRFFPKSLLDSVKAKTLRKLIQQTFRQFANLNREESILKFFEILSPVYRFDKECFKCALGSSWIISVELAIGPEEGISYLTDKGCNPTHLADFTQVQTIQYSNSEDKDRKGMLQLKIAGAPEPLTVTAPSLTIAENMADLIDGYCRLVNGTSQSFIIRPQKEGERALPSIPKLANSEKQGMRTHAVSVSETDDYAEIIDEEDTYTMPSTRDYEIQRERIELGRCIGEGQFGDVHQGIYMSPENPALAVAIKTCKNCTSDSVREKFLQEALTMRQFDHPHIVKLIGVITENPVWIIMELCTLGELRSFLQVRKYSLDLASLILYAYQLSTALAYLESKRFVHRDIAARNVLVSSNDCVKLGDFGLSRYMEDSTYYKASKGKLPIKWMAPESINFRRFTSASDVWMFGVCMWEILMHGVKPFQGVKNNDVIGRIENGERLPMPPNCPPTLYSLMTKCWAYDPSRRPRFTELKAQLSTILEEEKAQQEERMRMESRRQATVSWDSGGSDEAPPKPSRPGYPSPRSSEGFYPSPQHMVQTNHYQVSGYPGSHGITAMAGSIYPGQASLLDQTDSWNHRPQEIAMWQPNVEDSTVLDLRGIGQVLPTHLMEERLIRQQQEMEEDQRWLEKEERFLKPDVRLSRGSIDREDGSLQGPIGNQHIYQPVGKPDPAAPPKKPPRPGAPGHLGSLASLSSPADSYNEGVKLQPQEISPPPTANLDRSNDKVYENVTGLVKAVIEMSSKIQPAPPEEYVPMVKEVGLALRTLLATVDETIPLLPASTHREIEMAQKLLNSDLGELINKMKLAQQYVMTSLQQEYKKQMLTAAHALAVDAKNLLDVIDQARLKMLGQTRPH

[14] = system: Fibrinogen (Alexa647-labelled); assay: fibrinogen binders on compound microarrays, profiling panel, artefact control for SMM control-protein annotation, biochemical, small-molecule microarray, 635/667 nm fluorescence (AID 1131); details: fibrinogen-A647 binding fluorescence, higher = more signal;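 further: z-score merges 667 nm fluorescence with per-spot signal-to-noise over triplicate slides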
[15] = biological target: Follistatin (Homo sapiens) (UniProt P19883); assay: follistatin binders on small-molecule microarrays, primary screen, biochemical, small-molecule microarray, 635/667 nm fluorescence (AID 1132); details: FST binding, 635 nm fluorescence, higher = more signal
Chain of Follistatin (Homo sapiens) (P19883 whole entry, looked up): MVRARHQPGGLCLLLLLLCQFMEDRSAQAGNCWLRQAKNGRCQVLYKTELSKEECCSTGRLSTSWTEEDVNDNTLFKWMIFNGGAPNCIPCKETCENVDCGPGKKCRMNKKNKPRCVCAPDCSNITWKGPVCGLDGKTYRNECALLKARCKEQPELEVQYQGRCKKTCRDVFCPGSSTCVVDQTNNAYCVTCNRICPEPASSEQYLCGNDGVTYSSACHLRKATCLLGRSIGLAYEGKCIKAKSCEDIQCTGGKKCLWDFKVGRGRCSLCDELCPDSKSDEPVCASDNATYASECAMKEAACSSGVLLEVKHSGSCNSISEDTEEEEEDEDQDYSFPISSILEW

[16] = biological target: Fibroblast growth factor 2 (Homo sapiens) (UniProt P09038); assay: FGF2 binders on small-molecule microarrays, primary screen, biochemical, small-molecule microarray, 635/667 nm fluorescence (AID 1133); details: small-molecule microarray binding, FGF2, fluorescence 635/667; higher = more signal
Chain of Fibroblast growth factor 2 (Homo sapiens) (P09038 whole entry, looked up): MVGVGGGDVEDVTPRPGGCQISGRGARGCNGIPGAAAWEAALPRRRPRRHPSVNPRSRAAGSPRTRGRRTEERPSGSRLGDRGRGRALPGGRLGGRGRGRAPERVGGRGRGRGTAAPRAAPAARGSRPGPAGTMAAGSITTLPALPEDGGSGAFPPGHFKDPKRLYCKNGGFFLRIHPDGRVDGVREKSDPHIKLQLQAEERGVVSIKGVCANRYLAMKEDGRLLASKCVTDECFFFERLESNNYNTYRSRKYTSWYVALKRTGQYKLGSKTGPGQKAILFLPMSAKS

[17] = mitochondrial membrane potential change in A549 cells, profiling panel, cell-based, JC-1 fluorescence, basal, 24 h, 100 nL (AID 1138); details: higher = more signal;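 further: A549 lung adenocarcinoma cells under basal conditions with no added stimulus; test concentration not given here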
[18] = system: Lefty1; assay: Lefty1 binders on small-molecule microarrays, primary screen, biochemical, small-molecule microarray, 635/667 nm fluorescence (AID 1139); details: small-molecule microarray binding, fluorescence 635/667; higher = more signal
[19] = system: wheat germ agglutinin (Triticum aestivum), Alexa647-labelled; assay: wheat germ agglutinin binders on compound microarrays, profiling panel, artefact control for SMM control-protein annotation, biochemical, small-molecule microarray, 635/667 nm fluorescence (AID 1140); details: WGA-A647 binding, 635 nm fluorescence, higher = more signal;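 further: score merges 667 nm feature emission with signal to noise over triplicate slides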
[20] = biological target: Luciferin 4-monooxygenase (Photinus pyralis) (UniProt P08659); assay: firefly luciferase enzyme inhibitors, primary screen, biochemical, luminescence, purified enzyme, 2006 set (AID 1141); details: SteadyGlo luminescence, 30 min, higher = more signal, called active from +8 up or from −8 down;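 further: cell-free assay with purified firefly luciferase at 100 ng per well in PBS; test concentration not given here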
Chain of Luciferin 4-monooxygenase (Photinus pyralis) (P08659 whole entry, looked up): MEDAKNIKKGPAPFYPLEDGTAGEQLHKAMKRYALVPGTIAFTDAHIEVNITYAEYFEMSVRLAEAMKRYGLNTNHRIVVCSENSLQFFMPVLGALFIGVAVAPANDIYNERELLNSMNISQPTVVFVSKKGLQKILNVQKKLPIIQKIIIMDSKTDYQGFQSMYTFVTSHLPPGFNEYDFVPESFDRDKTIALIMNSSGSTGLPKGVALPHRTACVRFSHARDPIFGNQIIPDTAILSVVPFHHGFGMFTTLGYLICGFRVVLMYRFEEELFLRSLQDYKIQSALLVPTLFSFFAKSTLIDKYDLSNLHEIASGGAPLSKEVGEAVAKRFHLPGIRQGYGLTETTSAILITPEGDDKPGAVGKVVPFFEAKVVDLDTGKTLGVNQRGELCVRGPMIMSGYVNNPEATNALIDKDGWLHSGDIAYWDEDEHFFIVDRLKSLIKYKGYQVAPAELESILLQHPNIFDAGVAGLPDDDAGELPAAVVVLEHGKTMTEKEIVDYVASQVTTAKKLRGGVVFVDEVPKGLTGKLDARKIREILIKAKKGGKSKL

SMILES	composite z-score [1]	composite Z-score [2]	composite z-score [3]	composite z-score [4]	composite z-score [5]	composite z-score [6]	composite z-score [7]	composite z-score [8]	composite z-score [9]	composite z-score [10]	composite z-score [11]	composite z-score [12]	composite z-score [13]	composite z-score [14]	composite z-score [15]	composite z-score [16]	z-score [17]	composite z-score [18]	composite z-score [19]	z-score [20]
C=CC(=C)[C@H]1Oc2ccccc2S(=O)(=O)N2CCC[C@@H]12	0	0.0556 (inactive)	-0.0588	-0.156	-0.293	-0.284	-0.0098	-0.973	0.634	-0.285	-0.133	-0.492	-0.139	0.224	0.434	0.0668	0.16	0.201	0.023	-0.261 (inactive)
C=CCN1C(=O)[C@]2(O[C@H](CCn3cc([C@H](O)c4ccccc4)nn3)[C@@H]([Si](C)(C)c3ccc(OC)cc3)[C@@H]2C)c2cc(N3CCC3=O)ccc21	0.621	0.156 (inactive)	-0.226	-0.0826	0.337	0.855	0.407	0.564	0.587	0.882	0.211	1.16	0.309	-0.713	1.28	0.792	1.37	1.2	0.386	0.114 (inactive)
C=C[C@H](C)[C@@H](OC(=O)Nc1ccc(OC)cc1)c1ccc(O)c2ccccc12	-0.964	-0.734 (inactive)	-0.118	-0.167	0.742	0.832	0.152	0.357	0.257	-0.365	0.965	0.0812	-0.603	-0.95	0.999	0.0495	-1.64	1.04	-0.235	-5.17 (inactive)
CC#CC(=O)Oc1ccccc1C=CC(=O)OCC	-0.138	-0.263 (inactive)	0.0035	-0.118	0.358	-0.0224	-0.021	0.82	-0.0448	0.502	0.259	0.69	-0.0142	-0.0002	0.036	0.524	-1.04	0.51	0.0601	1.51 (inactive)
C=C[C@H](CO[Si](CC)(CC)CC)N(Cc1ccc(OC(C)=O)c(OC)c1)S(=O)(=O)c1ccc(Br)cc1	0.848	0.646 (inactive)	0.295	0.0727	0.56	1.33	0.897	1.29	1.31	1.13	2.48	1.08	1.76	0.967	1.28	0.913	-0.202	0.237	0.713	0.0578 (inactive)
C=C(C)[C@@H]1CC=C(C(O)C2C=CC3C(=O)N(C)C(=O)C3N2Nc2ccccc2)CC1 (stereo not given in full)	0.203	0.0898 (inactive)	0.15	-0.0617	0.372	0.491	0.201	0.838	1.38	0.183	-0.243	1.17	0.427	0.262	1.38	1.12	0.54	0.987	1.18	0.485 (inactive)
